According to PubChem BioAssay (NCATS):
Values without a mark were called inactive. Results filed as inconclusive are left out. Where a call stands in place of a potency, no number is given. Activity calls are given as the source filed them. Calls follow the shape of the dose curve; as a rule, active = well fitted curve in the direction sought with a large enough effect; inconclusive = small, poorly fitted or top-dose-only effect, or another doubt; inactive = no such curve, though single readings can be large; an effect the other way counts as inactive or inconclusive.

What was measured:
[1] = target: Glutathione peroxidase 1 (Homo sapiens) (UniProt P07203); assay: Primary qHTS Assay for Inhibitors of Recombinant Selenoprotein Glutathione Peroxidase 1 (GPX1) (AID 1845191); also: nearly all actives have a fitted effect of over 65% in size
Summary of the method: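 GPX1 10 nM, GR 100 nM, GSH 1 mM, NADPH 0.5 mM, CHP 0.5 mM (final). 30-min cpd preincubation, RT. Ex340/Em450 read t=0, t=15 min.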

[2] = target: Phospholipid hydroperoxide glutathione peroxidase GPX4 (Homo sapiens) (UniProt P36969); assay: Primary qHTS Assay for Inhibitors of Recombinant Selenoprotein Glutathione Peroxidase 4 (GPX4) (AID 1845192); also: nearly all actives have a fitted effect of over 65% in size; as to activity change, negative = inhibition: series mostly up to about 50 µM
Summary of the method: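 qHTS, GR-coupled: GPX4 200 nM + cpd 30 min RT → GSH 1 mM, NADPH 0.5 mM, GR 100 nM → CHP 0.5 mM start; fluor 340/450 at t0 and t15 min; no-enzyme wells as control.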

[3] = target: Luciferin 4-monooxygenase (Photinus pyralis) (UniProt P08659); assay: Primary firefly luciferase (FLuc) qHTS assay for identification of artifact compounds. (AID 1845220); also: nearly all actives have a fitted effect of over 60% in size; as to activity change, negative = inhibition: series mostly up to about 54 µM
Summary of the method: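 In this counter-screen for luciferase artifacts, test compounds met substrate (10 uM each luciferin and ATP) before 10 nM enzyme started the reaction. Light output was measured 5 min later.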

[4] = Primary fluorescence-based thiol-reactive (MSTI) qHTS assay for identification of artifact compounds. (AID 1845221); also: nearly all actives have a fitted effect of over 65% in size; also: potency is read from the fitted curve at half-maximal effect;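 as to activity change, negative = thiol reactive: series mostly up to about 54 µM; thiol-reactive compounds lower the probe fluorescence signal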
Summary of the method: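 One-hour, room-temperature, dark incubation of compound with 4 uM MSTI in PBS (pH 7.4, 2% DMSO) precedes a fluorescence read at 525 nm excitation, 598 nm emission; Hill-equation fitting yields concentration-response values.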

[5] = system: Nanoluciferase (engineered Oplophorus gracilirostris luciferase); assay: Primary Nanoluciferase (NLuc) qHTS assay for identification of artifact compounds. (AID 1845222);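 also: NLuc secreted into diluted conditioned medium of S16 cells; series mostly up to about 54 µM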
Summary of the method: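 Using secreted nanoluciferase in S16 culture medium (0.22 um filtered, 1:55 dilution), compounds were preincubated 15 min at RT. Signal was generated with Nano-Glo reagent (1:100) over 5 min.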

[6] = Primary redox qHTS assay for identification of artifact compounds. (AID 1845223)
Summary of the method: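 Redox-cycling detection via DTT (250 uM final) oxidation coupled to Amplex Red (25 uM)/HRP (250 mU/mL) in HBSS. 15 min preincubation plus 30 min after DTT, room temperature. Ex/Em 525/598 nm; 4-parameter Hill fit against DMSO and 10 uM DA3003.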

Phospholipid hydroperoxide glutathione peroxidase GPX4 (Homo sapiens), sequence (P36969 whole entry, looked up): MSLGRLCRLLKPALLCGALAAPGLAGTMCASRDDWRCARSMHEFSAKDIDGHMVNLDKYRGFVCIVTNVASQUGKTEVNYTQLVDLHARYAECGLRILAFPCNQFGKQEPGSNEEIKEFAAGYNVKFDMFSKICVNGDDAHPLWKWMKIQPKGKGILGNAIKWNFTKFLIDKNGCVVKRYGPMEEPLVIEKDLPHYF
Glutathione peroxidase 1 (Homo sapiens), sequence (P07203 whole entry, looked up): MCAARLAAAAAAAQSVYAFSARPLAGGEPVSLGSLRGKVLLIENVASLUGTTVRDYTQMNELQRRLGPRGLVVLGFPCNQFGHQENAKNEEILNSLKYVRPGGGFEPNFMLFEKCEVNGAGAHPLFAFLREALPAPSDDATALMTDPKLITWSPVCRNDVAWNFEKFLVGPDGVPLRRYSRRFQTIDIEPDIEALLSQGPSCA

## CCc1ccc(Cc2ccc3c(c2)[C@]2(OC3)O[C@H](CO)[C@@H](O)[C@H](O)[C@H]2O)cc1
[1]
  Potency: inactive
[2]
  Potency: inactive
[3]
  Potency: inactive
[4]
  Potency: inactive
[5]
  Potency: inactive
[6]
  Potency: inactive

## C=C1C(=O)O[C@H](CCC)[C@H]1C(=O)O
[1]
  Potency: inactive
[2]
  Potency: inactive
[3]
  Potency: inactive
[4]
  Potency: inactive
[5]
  Potency: inactive
[6]
  Potency: inactive

## CC(C)(C)OC(=O)N1CCC(OCc2nc(-c3ccncc3)no2)CC1
[1]
  Potency: inactive
[2]
  Potency: inactive
[3]
  Potency: inactive
[4]
  Potency: inactive
[5]
  Potency: inactive
[6]
  Potency: inactive

## C=CC(C)(O)CC/C=C(\C)C(=O)OC1C(O)C(CO)OC(OC(=O)C23CCC(C)(C)CC2C2=CCC4C5(C)CCC(OC6OC(COC7OCC(OC(C)=O)C(O)C7OC7OC(COC(C)=O)C(O)C(O)C7O)C(O)C(O)C6O)C(C)(C)C5CCC4(C)C2(C)C(O)C3O)C1OC1OCC(OC2OCC(O)C(OC3OCC(O)C(O)C3O)C2O)C(O)C1O (centres undefined)
[1]
  outcome: inactive [at 9.52 µM]
[2]
  outcome: inactive [at 9.73 µM]
[3]
  activity change, negative = inhibition: 0.903% [at 6.45 µM]
[4]
  activity change, negative = thiol reactive: 213% [at 6.41 µM]
[5]
  activity, negative = inhibition: 2.81% [at 6.45 µM]
[6]
  redox activity (% of DA3003): -2.76% [at 6.41 µM]

## C=C1CC2C(C)(CCC(=O)O)C(C(C)(C)O)CCC2(C)C2C(=O)OC(C)(C(=O)OC)C(=O)C12C (centres undefined)
[1]
  Potency: inactive
[2]
  Potency: inactive
[3]
  Potency: inactive
[4]
  Potency: inactive
[5]
  Potency: inactive
[6]
  Potency: inactive

## CC1OC2OC(=O)C3(C)CC4=C(CO)C5=C(CC(=O)C4(C)C(C1=O)C23)C(C)(C)OC(=O)C5 (centres undefined)
[1]
  Potency: inactive
[2]
  Potency: inactive
[3]
  Potency: inactive
[4]
  Potency: inactive
[5]
  Potency: inactive
[6]
  Potency: inactive

## O=C1OCc2cc3cccc(O[C@@H]4O[C@H](CO)[C@@H](O)[C@H](O)[C@H]4O)c3c(O)c21
[1]
  Potency: inactive
[2]
  Potency: inactive
[3]
  Potency: inactive
[4]
  Potency: 1.65 µM (active)
[5]
  Potency: inactive
[6]
  Potency: inactive

## CC1=CC(=O)[C@]2(O[C@@H]3O[C@@H](C)[C@H](O)[C@@H](O)[C@H]3OC(=O)/C=C/c3ccccc3)C=CO[C@@H](O[C@@H]3O[C@H](CO)[C@@H](O)[C@H](O)[C@H]3O)[C@H]12
[1]
  Potency: inactive
[2]
  Potency: inactive
[3]
  Potency: inactive
[4]
  Potency: 2.51 µM (active)
[5]
  Potency: inactive
[6]
  Potency: inactive

## CC(C)(C)Nc1nc2cc(Cl)c(Cl)cc2nc1S(C)(=O)=O
[1]
  Potency: inactive
[2]
  Potency: inactive
[3]
  Potency: inactive
[4]
  Potency: inactive
[5]
  Potency: inactive
[6]
  Potency: inactive
